Data as given in PubChem BioAssay (Tox21).
“And” between values parts separate entries of the source, which are not always exact repeats. Equal values may be shown once. The source holds several records for some structures; these can differ, active in one and inactive in another. The source made the active and inactive calls. Where a call stands in place of a potency, no number is given. Unless noted, calls follow the shape of the dose curve; as a rule, active = well fitted curve in the direction sought with a large enough effect in the repeat runs; inconclusive = weak or mixed curves; inactive = no such curve, though single readings can be large; an effect the other way counts as inactive or inconclusive.

Assays:
[1] = test system: thyroid hormone receptor (rat, GH3 cells); experiment: qHTS assay to identify small molecule agonists of the thyroid receptor (TR) signaling pathway (AID 743066; calls by dose curve)
[2] = molecular target: Estrogen receptor (Homo sapiens) (UniProt P03372); experiment: qHTS assay to identify small molecule antagonists of the estrogen receptor alpha (ER-alpha) signaling pathway (AID 743069; active = well fitted curve in the direction sought with a large enough effect in the signal ratio in the repeat runs, not every such curve was filed as active; inconclusive = weak or mixed curves, or effect the other way; inactive = no such curve, though single readings can be large or run the other way; the % refers to the signal ratio)
How it was run: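 Estradiol-stimulated ER-alpha-UAS-bla HEK293 cells, 18 hr compound exposure at 37C. LiveBLAzer B/G substrate, 2 hr RT, fluorescence read.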

[3] = qHTS assay to identify small molecule antagonists of the estrogen receptor alpha (ER-alpha) signaling pathway - cell viability counter screen (AID 743074; calls by dose curve;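 also: HEK293 cells carrying ER-alpha-UAS-bla reporter stimulated with 17beta-estradiol; nearly all actives have a fitted effect of over 45% in size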)
[4] = molecular target: Estrogen receptor (Homo sapiens) (UniProt P03372); experiment: qHTS assay to identify small molecule agonists of the estrogen receptor alpha (ER-alpha) signaling pathway (AID 743075; calls by dose curve;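 also: HEK293 GripTite cells with ER-alpha and UAS-driven beta-lactamase reporter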; also: potency is read from the fitted curve at half-maximal effect)
[5] = molecular target: Estrogen receptor (Homo sapiens) (UniProt P03372); experiment: qHTS assay to identify small molecule agonists of the estrogen receptor alpha (ER-alpha) signaling pathway using the BG1 cell line (AID 743079); conditions: BG1Luc4E2 cells, ERE-luciferase agonist, 22 h; also: nearly all actives have a fitted effect of over 20% in size; also: potency is read from the fitted curve at half-maximal effect
[6] = qHTS assay to identify small molecule antagonists of the estrogen receptor alpha (ER-alpha) signaling pathway using the BG1 cell line (AID 743080; calls by dose curve;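 also: BG1 cells stimulated with 17beta-estradiol alongside compound; nearly all actives have a fitted effect of over 25% in size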; also: potency is read from the fitted curve at half-maximal effect)
How it was run: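 BG1-Luc-4E2 cells (endogenous full-length ER-alpha, stable 4×ERE-luciferase) were starved 5 days in phenol-red-free medium with 10% charcoal-stripped FBS, plated 24 h, then given compound plus 17beta-estradiol for 21.5 h at 37 C; ONE-Glo luminescence read after 30 min.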

[7] = qHTS assay to identify small molecule antagonists of the estrogen receptor alpha (ER-alpha) signaling pathway using the BG1 cell line - cell viability counter screen (AID 743081);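 also: compound given together with 17beta-estradiol as the ER stimulus; nearly all actives have a fitted effect of over 45% in size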; also: potency is read from the fitted curve at half-maximal effect
Aromatase (Homo sapiens) = Aromatase (Homo sapiens) (UniProt P11511); experiment: qHTS assay to identify aromatase inhibitors (AID 743083); also: nearly all actives have a fitted effect of over 55% in size; also: potency is read from the fitted curve at half-maximal effect
[8] = qHTS assay to identify aromatase inhibitors - cell viability counter screen (AID 743084);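 also: cells stimulated with testosterone during compound exposure; nearly all actives have a fitted effect of over 55% in size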; also: potency is read from the fitted curve at half-maximal effect
[9] = qHTS assay to identify small molecule antagonists of the thyroid receptor (TR) signaling pathway (AID 743065); also: nearly all actives have a fitted effect of over 55% in size; also: potency is read from the fitted curve at half-maximal effect
How it was run: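 GH3.TRE-Luc rat pituitary cells carrying two TR response elements driving luciferase were plated for 4 h, given compound plus 1 nM T3 (final), and incubated 23.5 h at 37 C. ONE-Glo luminescence measured reporter inhibition; CellTiter-Fluor fluorescence tracked cytotoxicity.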

Chain of Estrogen receptor (Homo sapiens) (P03372 whole entry, looked up): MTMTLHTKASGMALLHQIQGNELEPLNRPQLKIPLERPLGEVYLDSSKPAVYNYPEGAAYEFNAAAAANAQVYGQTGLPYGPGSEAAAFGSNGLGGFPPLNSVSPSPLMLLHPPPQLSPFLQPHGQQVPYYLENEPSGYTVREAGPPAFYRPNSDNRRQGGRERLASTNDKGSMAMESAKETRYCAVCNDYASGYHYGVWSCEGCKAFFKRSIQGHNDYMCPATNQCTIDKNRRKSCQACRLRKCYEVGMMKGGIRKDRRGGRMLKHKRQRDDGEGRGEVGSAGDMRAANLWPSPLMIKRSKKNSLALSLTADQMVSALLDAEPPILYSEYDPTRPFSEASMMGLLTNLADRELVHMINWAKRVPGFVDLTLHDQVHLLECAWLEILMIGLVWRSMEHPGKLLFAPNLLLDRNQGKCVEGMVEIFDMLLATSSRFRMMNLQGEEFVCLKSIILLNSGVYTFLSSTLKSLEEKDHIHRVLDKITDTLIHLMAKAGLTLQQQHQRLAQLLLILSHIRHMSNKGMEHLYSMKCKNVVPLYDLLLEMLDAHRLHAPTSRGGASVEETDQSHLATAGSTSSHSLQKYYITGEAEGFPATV
Chain of Aromatase (Homo sapiens) (P11511 whole entry, looked up): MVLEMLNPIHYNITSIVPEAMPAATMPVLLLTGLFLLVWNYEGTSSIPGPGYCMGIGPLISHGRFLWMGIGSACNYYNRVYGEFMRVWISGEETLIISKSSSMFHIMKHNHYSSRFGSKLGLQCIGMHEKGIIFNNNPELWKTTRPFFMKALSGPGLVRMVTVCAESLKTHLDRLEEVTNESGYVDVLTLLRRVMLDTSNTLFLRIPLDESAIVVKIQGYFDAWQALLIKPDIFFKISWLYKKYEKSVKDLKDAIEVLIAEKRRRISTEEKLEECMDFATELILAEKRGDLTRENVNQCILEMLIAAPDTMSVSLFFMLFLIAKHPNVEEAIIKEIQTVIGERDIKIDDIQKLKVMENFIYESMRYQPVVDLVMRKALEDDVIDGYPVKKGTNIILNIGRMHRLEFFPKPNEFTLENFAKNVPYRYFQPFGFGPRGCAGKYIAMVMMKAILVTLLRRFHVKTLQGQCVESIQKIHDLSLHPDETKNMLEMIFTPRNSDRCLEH

For `CCOC(=O)c1ncn2c1CN(C)C(=O)c1c(I)cccc1-2`, the Potency [1] was “inactive”, the Potency [2] was “inactive” and the Potency [3] was “inactive”. The Potency [4] was “inactive”, the activation ([5]; at 70.3 µM (top of the series)) was -3.09% (inactive) and the Potency [6] was “inactive”. For the same molecule, the Potency [7] was “inactive”, the Potency (Aromatase (Homo sapiens)) was “inactive” and the Potency [8] was “inactive”.

For `CC(C)C(C)(N)C#N` (stereo not given), the Potency [9] was “inactive”, the Potency [1] was “inactive” and the Potency [7] was “inactive”. The Potency (Aromatase (Homo sapiens)) was “inactive” and the Potency [8] was “inactive”.

In the case of `N=C(N)[Se]`, the Potency [1] was “inactive”, the Potency [2] was “inactive” and the Potency [3] was “inactive”. The Potency [4] was “inactive”, the activation ([5]; at 95 µM (top of the series)) was -2.62% (inactive) and the Potency [6] was “inactive”. The Potency (Aromatase (Homo sapiens)) was “inactive” and the Potency [8] was “inactive”.

For `N#CC(Br)(Br)C(N)=O`, the Potency [9] was “inactive”, the Potency [3] was “inactive” and the Potency [7] was “inactive”. The Potency [8] was “inactive”.

With `CCC1(CC)C(=O)C=CNC1=O` the Potency [1] was “inactive”, the Potency [2] was “inactive” and the Potency [3] was “inactive”. For the same molecule, the Potency [4] was “inactive”, the activation ([5]; at 70.3 µM (top of the series)) was 10.4% (inactive) and the Potency [6] was “inactive”. For the same molecule, the Potency [7] was “inactive”, the Potency (Aromatase (Homo sapiens)) was “inactive” and the Potency [8] was “inactive”.

For `O=C1CCCCC1Cl` (stereo not given), the Potency [9] was “inactive”, the Potency [1] was “inactive” and the Potency [7] was “inactive”. The Potency (Aromatase (Homo sapiens)) was “inactive” and the Potency [8] was “inactive”.

With `Clc1nc(Cl)nc(Nc2ccccc2Cl)n1` the Potency [9] was “inactive”, the Potency [1] was “inactive” and the Potency [4] was “inactive”. For the same molecule, the activation ([5]; at 70.3 µM (top of the series)) was 9.21% (inactive), the Potency [6] was “inactive” and the Potency [7] was “inactive”. The Potency (Aromatase (Homo sapiens)) was “inactive” and the Potency [8] was “inactive”.

With `Cn1c(CCCC(=O)O)nc2cc(N(CCCl)CCCl)ccc21` the Potency [1] was “inactive”, the Potency [2] was “inactive” and the Potency [3] was “inactive”. For the same molecule, the Potency [4] was “inactive”, the activation ([5]; at 70.3 µM (top of the series)) was -7.85% (inactive) and the Potency [6] was “inactive”. The Potency [7] was 1.06 µM (active), the Potency (Aromatase (Homo sapiens)) was “inactive” and the Potency [8] was “inactive”.

In the case of `COc1ccccc1OC`, the Potency [9] was “inactive”, the Potency [1] was “inactive” and the Potency [4] was “inactive”. For the same molecule, the activation ([5]; at 70.3 µM (top of the series)) was 21.9% (inactive), the Potency [6] was “inactive” and the Potency [7] was “inactive”. For the same molecule, the Potency (Aromatase (Homo sapiens)) was “inactive” and the Potency [8] was “inactive”.

For `CCCCCCCCSC(=O)Oc1cc(Cl)nnc1-c1ccccc1`, the Potency [1] was “inactive”, the Potency [3] was “inactive” and the Potency [4] was “inactive”. For the same molecule, the activation ([5]; at 70.3 µM (top of the series)) was 3.18% (inactive), the Potency [6] was “inactive” and the Potency [7] was “inactive”. For the same molecule, the Potency (Aromatase (Homo sapiens)) was “inactive” and the Potency [8] was “inactive”.

With `Cc1ccc(S(=O)(=O)N[C@@H](CCCCN)C(=O)CCl)cc1` the Potency [9] was 13.3 µM (active), the Potency [2] was “inactive” and the Potency [3] was “inactive”. For the same molecule, the Potency (Aromatase (Homo sapiens)) was “inactive”.

With `O=C1C2CC=CCC2C(=O)N1SC(Cl)(Cl)Cl` (stereo not given) the Potency [1] was “inactive”, the Potency [2] was “inactive” and the Potency [4] was “inactive and 48.2 µM [activator] (active)”. For the same molecule, the Potency [6] was 26.6 µM (active), the Potency [7] was “inactive” and the Potency (Aromatase (Homo sapiens)) was 13.3 µM (active) and inactive and 3.01 µM (active). For the same molecule, the Potency [8] was “inactive and 21.3 µM (active)”.

In the case of `CN(C)CCc1c[nH]c2cccc(OP(=O)(O)O)c12`, the Potency [1] was “inactive”, the Potency [2] was “inactive” and the Potency [4] was “inactive”. The activation ([5]; at 70.3 µM (top of the series)) was -12.3% (inactive), the Potency [6] was “inactive” and the Potency [7] was “inactive”. The Potency (Aromatase (Homo sapiens)) was “inactive” and the Potency [8] was “inactive”.

For `COP(=O)(OC)O/C(C)=C/C(=O)N(C)C`, the Potency [1] was “inactive”, the Potency [2] was “inactive” and the Potency [3] was “inactive”. The Potency [4] was “inactive”, the activation ([5]; at 95 µM (top of the series)) was -7.62% (inactive) and the Potency [6] was “inactive”. The Potency [7] was “inactive”, the Potency (Aromatase (Homo sapiens)) was “inactive” and the Potency [8] was “inactive”.

In the case of `Cn1c(N)nc2c3cccnc3ccc21`, the Potency [1] was “inactive”, the Potency [2] was “inactive” and the Potency [3] was “inactive”. For the same molecule, the Potency [4] was “inactive”, the activation ([5]; at 70.3 µM (top of the series)) was 9.73% (inactive) and the Potency [6] was “inactive”. The Potency (Aromatase (Homo sapiens)) was “inactive” and the Potency [8] was 29.1 µM (active).

In the case of `CCCOC(=O)Cc1ccc(OCC(=O)N(CC)CC)c(OC)c1`, the Potency [9] was “inactive”, the Potency [1] was “inactive” and the Potency [3] was “inactive”. For the same molecule, the Potency (Aromatase (Homo sapiens)) was “inactive” and the Potency [8] was “inactive”.

In the case of `CC[C@@H](CO)NC(=O)[C@@H]1C=C2c3cccc4c3c(cn4C)C[C@H]2N(C)C1`, the Potency [1] was “inactive”, the Potency [3] was “inactive” and the Potency [4] was “inactive”. The activation ([5]; at 70.3 µM (top of the series)) was 13.7% (inactive), the Potency [6] was “inactive” and the Potency [7] was “inactive”. For the same molecule, the Potency (Aromatase (Homo sapiens)) was “inactive”.

With `COC1=CC(=O)O[C@@H](/C=C/c2ccccc2)C1` the Potency [9] was “inactive”, the Potency [1] was “inactive” and the Potency [7] was “inactive”. For the same molecule, the Potency (Aromatase (Homo sapiens)) was “inactive” and the Potency [8] was “inactive”.

In the case of `OCC(Cl)CCl` (stereo not given), the Potency [1] was “inactive”, the Potency [2] was “inactive” and the Potency [3] was “inactive”. The Potency [4] was “inactive”, the activation ([5]; at 70.3 µM (top of the series)) was 3.3% (inactive) and the Potency [6] was “inactive”. For the same molecule, the Potency [7] was “inactive”, the Potency (Aromatase (Homo sapiens)) was “inactive” and the Potency [8] was “inactive”.

In the case of `CCCOc1nn(C(=O)NS(=O)(=O)c2ccccc2C(=O)OC)c(=O)n1C`, the Potency [9] was “inactive”, the Potency [1] was “inactive” and the Potency [7] was “inactive”. The Potency (Aromatase (Homo sapiens)) was “inactive” and the Potency [8] was “inactive”.

In the case of `O=C(O)C(F)(F)C(F)(F)C(F)(F)C(F)(F)C(F)(F)C(F)(F)F`, the Potency [9] was “inactive”, the Potency [1] was “inactive” and the Potency [7] was “inactive”. For the same molecule, the Potency (Aromatase (Homo sapiens)) was “inactive” and the Potency [8] was “inactive”.

With `O=C(O)C(Br)(Br)Br` the Potency [1] was “inactive”, the Potency [2] was “inactive” and the Potency [3] was “inactive”. For the same molecule, the Potency [4] was “inactive”, the activation ([5]; at 70.3 µM (top of the series)) was 6.64% (inactive) and the Potency [6] was “inactive”. The Potency [7] was “inactive”, the Potency (Aromatase (Homo sapiens)) was “inactive” and the Potency [8] was “inactive”.

With `Oc1ccc(Cc2ccc(O)cc2)cc1` the Potency [9] was “inactive”, the Potency [3] was “inactive” and the Potency [4] was 15.6 µM [inconclusive] (active). The Potency [5] was 2.45 µM (active), the Potency [6] was “inactive” and the Potency [7] was “inactive”. For the same molecule, the Potency (Aromatase (Homo sapiens)) was “inactive” and the Potency [8] was “inactive”.

For `CN1COCN(Cc2cnc(Cl)s2)/C1=N\[N+](=O)[O-]`, the Potency [9] was “inactive”, the Potency [1] was “inactive” and the Potency [7] was “inactive”. The Potency (Aromatase (Homo sapiens)) was “inactive” and the Potency [8] was “inactive”.

In the case of `N[C@@H]1C[C@H]1c1ccccc1`, the Potency [1] was “inactive”, the Potency [2] was “inactive” and the Potency [3] was “inactive”. The Potency [4] was “inactive”, the activation ([5]; at 70.3 µM (top of the series)) was 1.81% (inactive) and the Potency [6] was “inactive”. The Potency [7] was “inactive” and the Potency [8] was “inactive”.

In the case of `C=CCc1cc(OC)c2c(c1)OCO2`, the Potency [9] was “inactive”, the Potency [1] was “inactive” and the Potency [7] was “inactive”. For the same molecule, the Potency (Aromatase (Homo sapiens)) was “inactive” and the Potency [8] was “inactive”.
